Laboratory results from ChEMBL document CHEMBL2218924, “A broad activity screen in support of a chemogenomic map for kinase signalling research and drug discovery” (Biochem J, 2013).

Experiments:
[1] = target: T1, Serine/threonine-protein kinase BRSK1 (Homo sapiens) (UniProt Q8TDC3); details: at 1 µM
T1 sequence (whole entry): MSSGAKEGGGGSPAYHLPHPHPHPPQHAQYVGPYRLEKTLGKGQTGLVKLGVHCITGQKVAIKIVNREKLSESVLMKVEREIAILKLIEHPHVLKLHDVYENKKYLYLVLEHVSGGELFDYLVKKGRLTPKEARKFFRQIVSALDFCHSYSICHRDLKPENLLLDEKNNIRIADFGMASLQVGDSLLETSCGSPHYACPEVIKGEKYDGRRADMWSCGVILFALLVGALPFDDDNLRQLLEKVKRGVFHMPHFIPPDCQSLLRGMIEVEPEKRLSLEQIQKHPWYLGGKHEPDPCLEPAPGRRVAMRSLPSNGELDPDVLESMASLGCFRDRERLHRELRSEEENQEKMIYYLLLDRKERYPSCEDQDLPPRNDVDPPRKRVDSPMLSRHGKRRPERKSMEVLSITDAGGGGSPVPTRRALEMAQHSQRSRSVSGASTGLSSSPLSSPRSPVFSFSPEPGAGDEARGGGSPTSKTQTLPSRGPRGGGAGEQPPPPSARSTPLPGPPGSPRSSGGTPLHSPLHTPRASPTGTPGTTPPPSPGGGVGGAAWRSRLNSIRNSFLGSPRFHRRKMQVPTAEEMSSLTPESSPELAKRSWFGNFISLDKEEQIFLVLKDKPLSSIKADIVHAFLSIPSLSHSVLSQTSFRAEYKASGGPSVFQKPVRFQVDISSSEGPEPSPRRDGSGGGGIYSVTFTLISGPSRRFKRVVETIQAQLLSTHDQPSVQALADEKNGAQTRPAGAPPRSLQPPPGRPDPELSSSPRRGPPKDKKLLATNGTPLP

[2] = target: T1, Serine/threonine-protein kinase BRSK1 (Homo sapiens); details: at 10 µM
[3] = target: T2, Serine/threonine-protein kinase BRSK2 (Homo sapiens) (UniProt Q8IWQ3); details: at 1 µM
T2 sequence (whole entry): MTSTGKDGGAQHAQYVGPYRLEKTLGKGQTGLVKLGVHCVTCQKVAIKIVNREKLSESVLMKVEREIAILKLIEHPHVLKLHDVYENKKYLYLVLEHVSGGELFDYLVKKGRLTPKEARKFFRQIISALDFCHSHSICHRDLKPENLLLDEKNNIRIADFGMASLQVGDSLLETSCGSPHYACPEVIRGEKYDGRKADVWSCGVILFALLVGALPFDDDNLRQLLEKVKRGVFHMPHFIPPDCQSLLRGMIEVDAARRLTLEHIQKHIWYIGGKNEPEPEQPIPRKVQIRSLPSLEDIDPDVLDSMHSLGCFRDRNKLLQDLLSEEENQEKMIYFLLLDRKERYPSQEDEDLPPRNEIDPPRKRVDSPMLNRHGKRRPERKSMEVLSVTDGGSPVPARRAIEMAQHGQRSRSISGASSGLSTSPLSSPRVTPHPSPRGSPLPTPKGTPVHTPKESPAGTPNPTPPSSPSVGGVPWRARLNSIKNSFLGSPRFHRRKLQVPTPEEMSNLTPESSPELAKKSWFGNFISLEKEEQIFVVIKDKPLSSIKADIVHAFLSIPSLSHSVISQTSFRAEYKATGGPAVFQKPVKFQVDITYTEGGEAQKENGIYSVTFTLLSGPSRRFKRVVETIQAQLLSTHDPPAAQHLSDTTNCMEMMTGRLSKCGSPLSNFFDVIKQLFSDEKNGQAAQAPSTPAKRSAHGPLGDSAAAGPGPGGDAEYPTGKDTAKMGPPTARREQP

[4] = target: T2, Serine/threonine-protein kinase BRSK2 (Homo sapiens); details: at 10 µM
[5] = target: T3, Cyclin-dependent kinase 1/cyclin B1 (Homo sapiens) (UniProt P06493+P14635); details: at 1 µM
[6] = target: T3, Cyclin-dependent kinase 1/cyclin B1 (Homo sapiens); details: at 10 µM
[7] = target: T4, Cyclin-dependent kinase 2/cyclin A (Homo sapiens) (UniProt P24941+P20248+P78396); details: at 1 µM
[8] = target: T4, Cyclin-dependent kinase 2/cyclin A (Homo sapiens); details: at 10 µM
[9] = target: T5, Cyclin-dependent kinase 2/cyclin E (Homo sapiens) (UniProt P24864+P24941+O96020); details: at 1 µM
[10] = target: T5, Cyclin-dependent kinase 2/cyclin E (Homo sapiens); details: at 10 µM
[11] = target: T6, CDK3/cyclin E (Homo sapiens) (UniProt P24864+O96020+Q00526); details: at 1 µM
[12] = target: T6, CDK3/cyclin E (Homo sapiens); details: at 10 µM
[13] = target: T7, Cyclin-dependent kinase 5/CDK5 activator 1 (Homo sapiens) (UniProt Q00535+Q15078); details: at 1 µM
[14] = target: T7, Cyclin-dependent kinase 5/CDK5 activator 1 (Homo sapiens); details: at 10 µM
[15] = target: T7, Cyclin-dependent kinase 5/CDK5 activator 1 (Homo sapiens); details: at 1 µM; remark: listed apart in the source
[16] = target: T7, Cyclin-dependent kinase 5/CDK5 activator 1 (Homo sapiens); details: at 10 µM; remark: listed apart in the source
[17] = target: T8, CDK6/cyclin D3 (Homo sapiens) (UniProt P30281+Q00534); details: at 1 µM
[18] = target: T8, CDK6/cyclin D3 (Homo sapiens); details: at 10 µM
[19] = target: T9, Cyclin-dependent kinase 7/ cyclin H (Homo sapiens) (UniProt P51946+P50613); details: at 1 µM
[20] = target: T9, Cyclin-dependent kinase 7/ cyclin H (Homo sapiens); details: at 10 µM

T6 sequence (O96020 whole entry, looked up): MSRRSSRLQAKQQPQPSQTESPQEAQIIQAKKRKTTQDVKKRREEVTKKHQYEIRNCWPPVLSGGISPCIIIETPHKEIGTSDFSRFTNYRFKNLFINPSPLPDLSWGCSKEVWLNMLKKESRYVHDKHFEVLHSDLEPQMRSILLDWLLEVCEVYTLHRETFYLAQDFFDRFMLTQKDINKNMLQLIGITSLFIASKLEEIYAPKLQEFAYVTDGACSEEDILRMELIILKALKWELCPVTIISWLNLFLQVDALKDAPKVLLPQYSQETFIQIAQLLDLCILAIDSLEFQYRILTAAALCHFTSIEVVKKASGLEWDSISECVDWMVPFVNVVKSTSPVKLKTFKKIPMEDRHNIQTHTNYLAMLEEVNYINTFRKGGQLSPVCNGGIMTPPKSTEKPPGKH
T6 sequence (P24864 whole entry, looked up): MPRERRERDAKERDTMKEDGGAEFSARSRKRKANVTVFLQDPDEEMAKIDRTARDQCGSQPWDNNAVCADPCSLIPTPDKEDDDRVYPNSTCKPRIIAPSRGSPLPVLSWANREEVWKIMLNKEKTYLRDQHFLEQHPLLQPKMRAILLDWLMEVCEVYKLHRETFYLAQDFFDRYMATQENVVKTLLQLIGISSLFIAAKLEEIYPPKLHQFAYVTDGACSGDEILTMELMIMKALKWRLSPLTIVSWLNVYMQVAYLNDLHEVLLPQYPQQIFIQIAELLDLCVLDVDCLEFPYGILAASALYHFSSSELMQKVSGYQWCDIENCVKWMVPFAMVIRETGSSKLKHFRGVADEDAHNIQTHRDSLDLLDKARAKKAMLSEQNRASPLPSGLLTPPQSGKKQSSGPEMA
T6 sequence (Q00526 whole entry, looked up): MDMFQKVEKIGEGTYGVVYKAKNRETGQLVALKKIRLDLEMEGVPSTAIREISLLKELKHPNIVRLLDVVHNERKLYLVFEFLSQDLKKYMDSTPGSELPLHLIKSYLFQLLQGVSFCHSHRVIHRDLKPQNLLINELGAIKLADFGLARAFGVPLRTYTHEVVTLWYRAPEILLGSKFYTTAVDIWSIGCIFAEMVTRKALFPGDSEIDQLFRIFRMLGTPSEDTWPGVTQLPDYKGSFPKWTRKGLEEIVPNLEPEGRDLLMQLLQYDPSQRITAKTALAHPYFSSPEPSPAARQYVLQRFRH
T3 sequence (P06493 whole entry, looked up): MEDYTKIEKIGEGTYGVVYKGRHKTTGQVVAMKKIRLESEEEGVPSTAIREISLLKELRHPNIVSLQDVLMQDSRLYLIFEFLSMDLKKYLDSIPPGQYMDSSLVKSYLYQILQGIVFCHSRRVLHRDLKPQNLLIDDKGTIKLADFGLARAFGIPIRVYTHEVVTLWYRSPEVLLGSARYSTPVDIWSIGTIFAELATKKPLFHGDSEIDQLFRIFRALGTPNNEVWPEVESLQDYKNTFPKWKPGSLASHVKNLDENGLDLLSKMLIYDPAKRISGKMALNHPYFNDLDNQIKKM
T3 sequence (P14635 whole entry, looked up): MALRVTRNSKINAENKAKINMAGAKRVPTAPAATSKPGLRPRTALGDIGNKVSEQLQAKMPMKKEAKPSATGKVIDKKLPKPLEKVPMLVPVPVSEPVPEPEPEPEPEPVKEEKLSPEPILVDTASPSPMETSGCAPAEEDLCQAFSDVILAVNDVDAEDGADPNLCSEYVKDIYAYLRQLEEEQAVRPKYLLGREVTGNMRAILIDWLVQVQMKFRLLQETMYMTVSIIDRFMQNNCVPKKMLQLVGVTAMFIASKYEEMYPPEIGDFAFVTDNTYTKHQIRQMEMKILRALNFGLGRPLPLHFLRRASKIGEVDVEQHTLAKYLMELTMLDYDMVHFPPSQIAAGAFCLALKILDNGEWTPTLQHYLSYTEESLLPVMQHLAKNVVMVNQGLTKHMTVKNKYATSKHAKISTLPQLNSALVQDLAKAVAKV

SMILES | residual activity [1] [%] | residual activity [2] [%] | residual activity [3] [%] | residual activity [4] [%] | residual activity [5] [%] | residual activity [6] [%] | residual activity [7] [%] | residual activity [8] [%] | residual activity [9] [%] | residual activity [10] [%] | residual activity [11] [%] | residual activity [12] [%] | residual activity [13] [%] | residual activity [14] [%] | residual activity [15] [%] | residual activity [16] [%] | residual activity [17] [%] | residual activity [18] [%] | residual activity [19] [%] | residual activity [20] [%]
O=Nc1c(-c2c(O)[nH]c3ccccc23)[nH]c2ccccc12 | 13 | 12 | 10 | 5 | 35 | 19 | 19 | 5 | 6 | -1 | 5 | 0 | 3 | 2 | 5 | 1 | 16 | 5 | 42 | 16
COc1cc2ncc(-c3ccccc3)nc2cc1OC | 96 | 86 | 80 | 67 | – | – | 129 | – | – | – | 96 | 91 | – | – | – | 93 | – | – | 95 | 91
Nc1ccc2ncnc(NCCc3ccc(Oc4ccccc4)cc3)c2c1 | – | 49 | 113 | 99 | 99 | 95 | 92 | 80 | 98 | 90 | 107 | 90 | 99 | 85 | 123 | 98 | 114 | 96 | 98 | 85
N#Cc1cnc2cnc(NCc3cccnc3)cc2c1Nc1ccc(F)c(Cl)c1 | – | – | 100 | 94 | 9 | 8 | 91 | 91 | – | – | 21 | 11 | – | – | 22 | 11 | 123 | 97 | 71 | 46
CCN(CC)C(=O)c1ccc(Nc2nc(OCC3CCCCC3)c3nc[nH]c3n2)cc1 | 62 | 15 | – | 20 | – | 26 | 59 | 9 | 52 | 7 | – | 34 | 59 | 10 | 74 | 16 | 39 | 5 | 67 | 16
CC#CC(=O)Nc1cc2c(Nc3ccc(F)c(Cl)c3)ncnc2cn1 | 87 | 81 | 94 | 100 | 107 | 94 | 126 | 85 | – | 94 | 97 | 86 | 90 | 89 | 82 | 103 | 96 | 86 | 82 | 108
N#C/C(=C(\N)Sc1ccc(N)cc1)c1ccccc1C(F)(F)F | 85 | 74 | 105 | 103 | 104 | 96 | 86 | – | 97 | 102 | 96 | 86 | 90 | 92 | 110 | 100 | 98 | 88 | 102 | 94
O=c1c2ccccc2[nH]c(=S)n1CCN1CCC(=C(c2ccc(F)cc2)c2ccc(F)cc2)CC1 | 63 | 78 | 96 | 72 | 114 | 104 | 143 | 80 | 99 | 88 | 114 | 86 | 97 | 89 | 108 | 97 | 99 | – | 88 | 95
COc1cccc(-c2cc(=O)c3ccccc3o2)c1N | 101 | 103 | 123 | 98 | 99 | 99 | 93 | 10 | 96 | 85 | 90 | 84 | 102 | 99 | 112 | 89 | 102 | 100 | 103 | 89
Cc1cc2ncc(-c3ccccc3)nc2cc1C | – | – | 103 | 97 | 104 | 103 | 135 | 82 | 100 | 104 | 96 | 90 | 102 | 94 | 93 | 110 | 107 | 88 | 102 | 97
CC(=O)c1ccc(N2CCOCC2)cc1O | 93 | 95 | 110 | – | 104 | 100 | 103 | 88 | 104 | 100 | 106 | 83 | 86 | 74 | 95 | 84 | 99 | 89 | 91 | 97
CO[C@H]1[C@@H](OC)C[C@H](C)[C@@H](OC)C2=CC(=O)C=C(NC(=O)/C(C)=C/C=C/[C@H](OC)[C@@H](OC(N)=O)/C(C)=C/[C@@H]1C)C2=O | 76 | 75 | 92 | 106 | 111 | 110 | 138 | 83 | 104 | 91 | 100 | 87 | 104 | 92 | 105 | 83 | 107 | 92 | – | 101
CN(C)c1ccc(/C=C2\C(=O)Nc3ccccc32)cc1 | 83 | 69 | 90 | 61 | 97 | 112 | 111 | 91 | 111 | 103 | – | 89 | 106 | 87 | 102 | 96 | 102 | 50 | 88 | 80
c1ccc2c(-c3ccncc3)c[nH]c2c1 | 52 | 59 | 106 | 61 | – | – | – | 83 | – | – | 90 | 73 | 91 | 74 | 86 | 75 | 85 | 82 | 83 | 94
CNc1cc2c(Nc3cccc(Br)c3)ncnc2cn1 | 34 | 8 | – | 26 | 111 | 99 | 123 | 94 | 105 | 107 | 88 | 83 | 98 | 110 | 79 | 89 | 94 | 81 | 87 | 74
